# This is a sample that favours compounds with a hit; in the whole collection about 9.9% have one here.
# Tau FP inhib: blocks human tau fibril formation measured by polarization | Potency, µM (titrated, usually from 57.7 µM), inactives show at the top dose activity, negative = inhibition, hits mostly inhibitors | P10636 | K18 P301L tau heparin fibrillization, Alexa594 FP, 6 h | AID 1468 | hit rate 0.39% among 280,000; active means well fitted curve in the direction sought with a large enough effect; inconclusive means small, poorly fitted or top-dose-only effect, or another doubt; inactive means no such curve, though single readings can be large; an effect the other way counts as inactive or inconclusive; further: nearly all actives have a fitted effect of over 55% in size
# Target sequence (P10636 561-689 P618L limits assumed): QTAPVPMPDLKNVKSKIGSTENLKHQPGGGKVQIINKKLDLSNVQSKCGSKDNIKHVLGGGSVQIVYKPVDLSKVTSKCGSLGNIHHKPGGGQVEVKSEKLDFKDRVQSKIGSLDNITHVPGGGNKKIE
#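 Quantitative HTS format: compounds meet 15 uM recombinant K18 P301L tau and Alexa 594-tau tracer in 100 mM sodium acetate pH 7; 20 uM heparin triggers fibrillization at 37 C over 6 hr; FP gives the signal.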
# HPGD block: inhibitors of human 15-hydroxyprostaglandin dehydrogenase (HPGD). AID 894. Potency, µM, inactives show at the highest dose activity change, negative = inhibition, actives largely listed as inhibitors. hit rate 4.3% among 150,000. purified HPGD, NADH fluorescence kinetic, PGE2 substrate. P15428
# Target sequence (P15428 whole entry, looked up): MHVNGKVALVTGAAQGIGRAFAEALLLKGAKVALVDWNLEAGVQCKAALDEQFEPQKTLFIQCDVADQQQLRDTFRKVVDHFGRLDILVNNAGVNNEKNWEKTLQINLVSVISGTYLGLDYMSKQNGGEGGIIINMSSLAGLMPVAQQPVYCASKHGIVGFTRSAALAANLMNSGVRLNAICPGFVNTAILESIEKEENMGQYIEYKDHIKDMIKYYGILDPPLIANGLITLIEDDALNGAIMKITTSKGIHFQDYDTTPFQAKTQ
#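 NADH formation kinetics: reaction with 30 uM PGE2 and 1 mM NAD+ (final), 20 nM enzyme, Tris-HCl pH 8 with Tween 20, after 15 min compound preincubation at room temperature. Fluorescence change, last versus first of five reads.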
# KDM4E inh: blocks human JMJD2E demethylase activity; B2RXH2; JMJD2E catalytic domain, FDH-coupled NADH fluorescence (FDH is formaldehyde dehydrogenase); Potency, µM (doses to about 57.1 µM), inactives show top-dose activity change, negative = inhibition, actives largely listed as inhibitors; hit rate 1.6% among 230,000; AID 2147;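 further: 0% = wells with enzyme and -100% = buffer wells without enzyme; nearly all actives have a fitted effect of over 50% in size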
# ALDH1A1 block: blocks purified human ALDH1A1 activity; P00352; hit rate 7.3% among 220,000; Potency, µM (top dose mostly 75.3 µM), inactives show at the highest dose activity, negative = inhibition, usual class: inhibitors; Purified ALDH1A1, NADH fluorescence, propionaldehyde substrate;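 further: plate controls were no enzyme wells and a reference inhibitor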
# Tau fluor counter: counter-screen for tau fibril formation inhibitors | tau K18 P301L Alexa594 fluorescence, heparin fibrillization | Potency, µM (titrated, usually from 57.7 µM), for the others: top-dose activity change, negative = decrease | hit rate 0.93% among 280,000 | AID 1463; active means well fitted curve in the direction sought with a large enough effect; inconclusive means small, poorly fitted or top-dose-only effect, or another doubt; inactive means no such curve, though single readings can be large; an effect the other way counts as inactive or inconclusive; further: nearly all actives have a fitted effect of over 55% in size
#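 Human K18 P301L tau (15 uM unlabeled plus 0.24 uM Alexa 594-labeled, final) in 100 mM sodium acetate pH 7 was mixed with compound and 20 uM heparin and incubated 6 hr at 37 C.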
# Tau ThT inhib: tau fibrillization inhibition (ThT binding); P10636; recombinant tau K18 P301L (four-repeat tau fragment), heparin-induced fibrillization, ThT fluorescence; Potency, µM (doses to about 57.4 µM), for inactives: at the top dose activity, negative = inhibition, most hits filed as inhibitors; hit rate 2.1% among 270,000; active means well fitted curve in the direction sought with a large enough effect; inconclusive means small, poorly fitted or top-dose-only effect, or another doubt; inactive means no such curve, though single readings can be large; an effect the other way counts as inactive or inconclusive; further: nearly all actives have a fitted effect of over 55% in size
#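 In this qHTS, human K18 P301L tau is incubated with compound and heparin for 6 hr at 37 C, and Thioflavin T fluorescence then reports fibril load.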
# * = called active by the depositor; ? = inconclusive; · = not tested or not shown; ! = a repeat was not active; [ ] = another dose, or the depositor's remark. Unless noted, the call rests on the fitted dose curve; in most records, active means well fitted inhibition curve with a large enough effect (not every such curve was filed as active); inconclusive means small, poorly fitted or top-dose-only effect, or another doubt; inactive means no such curve, though single readings can be large or run the other way. Unless noted, on the % scale 0 is the no-effect control and ±100 the full control effect; potency means the concentration at half of the fitted maximal effect.
SMILES,Tau FP inhib,HPGD block,KDM4E inh,ALDH1A1 block,Tau fluor counter,Tau ThT inhib
Cc1ccc(Sc2c(C)nn(C(=O)COc3ccccc3Br)c2C)cc1,-1%,·,·,·,-6%,?
Cc1ccc(N=Cc2sc(O)c3ccccc23)c(C)c1,?,-12%,?,13µM*,-28%,?
O=C(O)c1ccccc1-c1c2ccc(=O)cc-2oc2cc(O)ccc12,1%,?,·,-7%,-2%,?
CC(=O)Nc1ccc2c(c1)C(C)(C)C(C)N2C (stereo not given),?,·,-6%,-2%,28µM*[fluorescent],?
CN(C)C(=O)c1ccc(Oc2ccc(C(=O)N(C)C)cc2)cc1,-5%,16µM*,-6%,?,0%,-2%
CN(C)c1ccnc2sc3c(NCC(O)CO)ncnc3c12 (stereo not given),-3%,-1%,?,?,8%,8%
COc1ccc(Br)cc1/C=C\C(=O)NCc1cccnc1,-5%,·,2%,?,-15%,1%
Cc1csc(SCC(=O)NC(C)c2ccccc2)n1 (stereo not given),-2%,·,1%,-1%,-7%,-11%
O=C(CSc1nc2ccccc2n1Cc1ccccc1)N1CCN(c2ccc(F)cc2)CC1,6%,·,·,·,-15%,-20%
CC(=O)NC(=S)Nc1ccc(S(=O)(=O)Nc2nc(C)cc(C)n2)cc1,-4%,·,7%,-4%,-10%,-8%
CCOC(=O)c1sc(NC(=O)CSc2nc3c(cc2C#N)CCCCC3)c(C#N)c1C,?,?,?,-3%,-25%,-19%
N=S(=O)(O)Cc1noc2ccccc12,-3%,-16%,0%,-3%,-18%,-14%
O=C(NCC1OCCc2ccccc21)c1ccco1 (stereo not given),-4%,-21%,-8%,7.9µM*,-13%,-11%
Cc1ccc(C)n1CCN1CCN(CC(=O)Nc2cc(C(F)(F)F)ccc2Cl)CC1,-2%,-13%,?,28µM*,-1%,-17%
COc1ccc(NC(=O)N2CCC3(CC2)CCN(C(=O)c2ccco2)CC3)cc1,·,-3%,·,-15%,·,·
Cc1nc2nc(SCC(=O)O)nn2c(C)c1Cc1ccccc1Cl,4%,·,-12%,-6%,-5%,-6%
COc1ccc(NC(=O)COC(=O)Cc2c(F)cccc2Cl)cc1OC,1%,·,6%,-8%,-13%,-15%
Cc1ccc(C2N(c3ccc(F)cc3)C(=O)C3CCCN32)cc1 (stereo not given),-9%,-11%,5%,6%,-12%,-5%
COC(=O)c1cc(-c2ccccc2)sc1N,16%,28µM*,-7%,?,?,?
Cc1nn(-c2ccccc2)c(Cl)c1CN(C(=O)CCl)c1cccc2ccccc12,11%,0%,3%,28µM*,-3%,-17%
Cc1ccc2[nH]c3c(c2c1)CN(C(=O)CN1CCCCC1)CC3,-7%,·,-11%,·,-15%,·
COc1ccc(-c2cc(C(=O)Nc3cccnc3)no2)cc1OC,-12%,·,·,·,-6%,-12%
Fc1ccccc1NC(=S)NCc1ccc2c(c1)OCO2,3%,-16%,4%,-14%,8%,8%
CC(C)(C)c1ccc(S(=O)(=O)N2CCCCC2)cc1,0%,-10%,-3%,-13%,1%,2%
Cc1ccc(C)c(NC(=O)CN2C(=O)c3cccc4cccc2c34)c1,?,·,·,·,-2%,0%
SMILES,Tau FP inhib,HPGD block,KDM4E inh,ALDH1A1 block,Tau fluor counter,Tau ThT inhib
Cc1cc(C)c(C(=O)CSC2=NC(N)=C(C#N)C3(CCCCC3)C2C(N)=O)cc1C (stereo not given),?,-18%,2%,-6%,?,28µM*
COc1ccccc1-n1c(SCc2cc(=O)oc3cc(O)ccc23)nc2ccccc2c1=O,-13%,-22%,?,-19%,?,-9%
O=C(c1cnn2c(C(F)(F)F)cc(-c3ccc4c(c3)OCO4)nc12)N1CCCC1,3%,4.5µM*,-6%,0%,-9%,-12%
Cn1c(=O)[nH]c(=O)c2c1nc(N1CCC(Cc3ccccc3)CC1)n2Cc1ccccc1,-4%,-20%,-22%,10µM*,-4%,-24%
COc1ccccc1NC(=O)Nc1ccc(Cl)c(S(=O)(=O)Nc2ccccc2OC)c1,28µM*,-19%,-4%,-12%,3.2µM*[quencher],-6%
Oc1ccc(-c2n[nH]c(=S)n2Cc2ccccc2)cc1,0%,?,?,20µM*,-8%,-10%
Cc1ccc(-c2[nH]nc3c2C(c2cccnc2)C(C#N)=C(N)O3)cc1 (stereo not given),0%,·,-15%,·,-16%,-14%
CN1CCN(C(=S)NC(=O)c2ccc(S(=O)(=O)N3CCOCC3)cc2)CC1,-2%,·,-5%,9.5µM*,7%,2%
CC(C)CN(CC(C)C)c1nnc(NC(=O)Nc2cccc(C(F)(F)F)c2)s1,?,·,·,·,-11%,?
Cc1cc(C)n(CC(=O)N/N=C/c2cc(Br)cc([N+](=O)[O-])c2O)n1,3%,·,1%,20µM*,4%,?
Cc1ccc(C(=O)CSc2nsc(C)c2C#N)cc1,-13%,22µM*,-14%,?,-24%,?
Cc1cc(C)n(-c2nc3ccccc3nc2N2CCN(S(=O)(=O)c3ccc4ccccc4c3)CC2)n1,-6%,?,?,?,-18%,-13%
O=Cc1ccc(N2CCCC2)c(F)c1,13%,-15%,-20%,1.6µM*,-2%,-8%
O=C(Nc1cccc(C(=O)N2CCCC2)c1)c1ccccc1Cl,-4%,-16%,5%,4µM*,-4%,8%
CCc1oc2ccccc2c1C(=O)c1cc(Br)c(O)c(Br)c1,13%,18µM*!,-9%,-9%[13.5 µM],?,?
Cn1c2c(c(=O)c3ccccc31)C[C@@H](O)C(C)(C)O2,-3%,-14%,-3%,0%,-4%,-2%
COCC(=O)Oc1c(Sc2ccccc2[N+](=O)[O-])c(C)nn1C(C)(C)C,-2%,·,-11%,8.9µM*,-12%,-15%
COc1cccc(-n2c(CN3CCN(c4ccc(C)cc4)C(C)C3)nc3ccc([N+](=O)[O-])cc3c2=O)c1 (stereo not given),10%,-5%,0%,25µM*,-21%,-17%
Cc1ccc(N2C(=O)C(Cl)=C(Nc3c(C)n(C)n(-c4ccccc4)c3=O)C2=O)cc1,?,-15%,?,4%,-27%,28µM*
CCOC(=O)CSc1nc2cc(C(=O)NCC3CCCO3)ccc2c(=O)n1Cc1ccco1 (stereo not given),0%,-25%,4%,?,-11%,-8%

# Source: PubChem
